Source: ChEMBL document CHEMBL2218924, “A broad activity screen in support of a chemogenomic map for kinase signalling research and drug discovery” (Biochem J, 2013)

Experiments:
[1] = biological target: Death-associated protein kinase 1 (Homo sapiens) (UniProt P53355); details: at 10 µM
[2] = biological target: Death-associated protein kinase 2 (Homo sapiens) (UniProt Q9UIK4); details: at 1 µM
[3] = biological target: Death-associated protein kinase 2 (Homo sapiens) (UniProt Q9UIK4); details: at 10 µM
[4] = biological target: T1, Serine/threonine-protein kinase DCLK2 (Homo sapiens) (UniProt Q8N568); details: at 1 µM
T1 sequence (whole entry): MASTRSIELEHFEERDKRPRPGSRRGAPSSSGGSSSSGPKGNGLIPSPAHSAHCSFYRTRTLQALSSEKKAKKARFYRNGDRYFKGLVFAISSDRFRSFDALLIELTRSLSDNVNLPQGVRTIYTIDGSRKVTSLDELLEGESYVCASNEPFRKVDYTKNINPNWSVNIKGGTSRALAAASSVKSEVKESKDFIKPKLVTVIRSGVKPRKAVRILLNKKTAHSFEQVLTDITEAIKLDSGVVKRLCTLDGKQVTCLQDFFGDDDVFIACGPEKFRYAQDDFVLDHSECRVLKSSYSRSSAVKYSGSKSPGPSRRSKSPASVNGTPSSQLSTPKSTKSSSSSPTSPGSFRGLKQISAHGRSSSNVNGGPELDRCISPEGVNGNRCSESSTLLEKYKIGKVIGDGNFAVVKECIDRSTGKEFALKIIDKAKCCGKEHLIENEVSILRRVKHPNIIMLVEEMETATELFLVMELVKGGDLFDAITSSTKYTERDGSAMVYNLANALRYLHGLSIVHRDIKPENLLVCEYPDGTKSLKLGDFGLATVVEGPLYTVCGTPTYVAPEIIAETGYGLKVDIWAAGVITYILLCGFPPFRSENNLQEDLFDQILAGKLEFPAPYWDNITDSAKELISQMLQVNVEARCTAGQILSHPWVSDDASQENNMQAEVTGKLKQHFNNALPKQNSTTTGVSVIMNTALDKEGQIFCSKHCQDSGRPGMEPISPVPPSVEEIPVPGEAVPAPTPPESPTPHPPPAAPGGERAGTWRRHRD

[5] = biological target: T1, Serine/threonine-protein kinase DCLK2 (Homo sapiens); details: at 10 µM
[6] = biological target: T2, Discoidin domain-containing receptor 2 (Homo sapiens) (UniProt Q16832); details: at 1 µM
T2 sequence (whole entry): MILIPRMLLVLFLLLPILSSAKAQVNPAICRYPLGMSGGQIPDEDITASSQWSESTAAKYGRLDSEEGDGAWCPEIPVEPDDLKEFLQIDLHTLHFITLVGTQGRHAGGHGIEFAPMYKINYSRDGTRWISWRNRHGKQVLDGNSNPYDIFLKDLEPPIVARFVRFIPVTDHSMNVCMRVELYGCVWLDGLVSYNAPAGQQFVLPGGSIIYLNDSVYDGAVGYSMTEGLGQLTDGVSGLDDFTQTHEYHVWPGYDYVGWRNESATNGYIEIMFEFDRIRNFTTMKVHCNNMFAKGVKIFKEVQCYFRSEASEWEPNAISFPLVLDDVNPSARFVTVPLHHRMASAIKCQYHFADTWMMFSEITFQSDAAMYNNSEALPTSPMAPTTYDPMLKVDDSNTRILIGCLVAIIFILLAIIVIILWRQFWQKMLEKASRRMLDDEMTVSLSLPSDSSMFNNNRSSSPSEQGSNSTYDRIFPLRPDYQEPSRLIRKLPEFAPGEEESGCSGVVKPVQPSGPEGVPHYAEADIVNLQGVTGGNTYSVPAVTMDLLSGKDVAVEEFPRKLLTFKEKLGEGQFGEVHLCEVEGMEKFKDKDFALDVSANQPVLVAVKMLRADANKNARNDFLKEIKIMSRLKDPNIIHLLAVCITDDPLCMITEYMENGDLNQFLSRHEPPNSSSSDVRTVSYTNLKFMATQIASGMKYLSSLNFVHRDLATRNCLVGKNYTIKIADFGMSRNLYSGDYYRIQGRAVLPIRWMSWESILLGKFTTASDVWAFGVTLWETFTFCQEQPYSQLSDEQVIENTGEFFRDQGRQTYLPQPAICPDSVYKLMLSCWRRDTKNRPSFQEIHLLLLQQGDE

[7] = biological target: T2, Discoidin domain-containing receptor 2 (Homo sapiens); details: at 10 µM
[8] = biological target: T3, Myotonin-protein kinase (Homo sapiens) (UniProt Q09013); details: at 1 µM
T3 sequence (whole entry): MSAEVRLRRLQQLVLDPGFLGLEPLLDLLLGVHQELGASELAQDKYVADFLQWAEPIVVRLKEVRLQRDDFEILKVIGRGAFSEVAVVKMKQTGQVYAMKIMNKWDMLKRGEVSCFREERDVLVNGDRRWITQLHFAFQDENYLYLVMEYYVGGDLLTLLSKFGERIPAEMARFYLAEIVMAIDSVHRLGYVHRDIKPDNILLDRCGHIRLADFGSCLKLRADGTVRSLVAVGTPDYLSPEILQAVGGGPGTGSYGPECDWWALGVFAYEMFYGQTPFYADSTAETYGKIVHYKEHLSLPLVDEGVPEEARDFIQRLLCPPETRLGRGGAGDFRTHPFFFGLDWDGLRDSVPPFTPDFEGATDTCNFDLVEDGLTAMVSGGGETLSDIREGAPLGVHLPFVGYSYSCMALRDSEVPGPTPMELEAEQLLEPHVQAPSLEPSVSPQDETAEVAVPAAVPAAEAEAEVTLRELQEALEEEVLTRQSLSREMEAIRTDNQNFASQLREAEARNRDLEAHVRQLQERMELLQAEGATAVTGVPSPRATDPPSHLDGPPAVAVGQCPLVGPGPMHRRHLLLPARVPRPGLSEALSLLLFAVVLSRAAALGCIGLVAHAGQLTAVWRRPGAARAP

[9] = biological target: T3, Myotonin-protein kinase (Homo sapiens); details: at 10 µM
[10] = biological target: T4, Serine/threonine-protein kinase 17A (Homo sapiens) (UniProt Q9UEE5); details: at 1 µM
T4 sequence (whole entry): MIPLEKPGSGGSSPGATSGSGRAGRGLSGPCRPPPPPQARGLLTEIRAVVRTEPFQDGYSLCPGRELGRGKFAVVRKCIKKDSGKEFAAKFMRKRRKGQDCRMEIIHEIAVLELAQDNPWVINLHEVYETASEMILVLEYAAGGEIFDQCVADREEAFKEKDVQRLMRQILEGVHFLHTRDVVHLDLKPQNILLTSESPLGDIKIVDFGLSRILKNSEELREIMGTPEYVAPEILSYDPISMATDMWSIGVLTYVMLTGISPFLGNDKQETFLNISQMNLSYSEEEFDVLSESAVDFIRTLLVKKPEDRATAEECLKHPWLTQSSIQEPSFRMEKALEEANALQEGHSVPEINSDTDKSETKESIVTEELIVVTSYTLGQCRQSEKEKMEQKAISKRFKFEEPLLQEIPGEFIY

[11] = biological target: T4, Serine/threonine-protein kinase 17A (Homo sapiens); details: at 10 µM
[12] = biological target: T5, Dual specificity tyrosine-phosphorylation-regulated kinase 2 (Homo sapiens) (UniProt Q92630); details: at 1 µM
T5 sequence (whole entry): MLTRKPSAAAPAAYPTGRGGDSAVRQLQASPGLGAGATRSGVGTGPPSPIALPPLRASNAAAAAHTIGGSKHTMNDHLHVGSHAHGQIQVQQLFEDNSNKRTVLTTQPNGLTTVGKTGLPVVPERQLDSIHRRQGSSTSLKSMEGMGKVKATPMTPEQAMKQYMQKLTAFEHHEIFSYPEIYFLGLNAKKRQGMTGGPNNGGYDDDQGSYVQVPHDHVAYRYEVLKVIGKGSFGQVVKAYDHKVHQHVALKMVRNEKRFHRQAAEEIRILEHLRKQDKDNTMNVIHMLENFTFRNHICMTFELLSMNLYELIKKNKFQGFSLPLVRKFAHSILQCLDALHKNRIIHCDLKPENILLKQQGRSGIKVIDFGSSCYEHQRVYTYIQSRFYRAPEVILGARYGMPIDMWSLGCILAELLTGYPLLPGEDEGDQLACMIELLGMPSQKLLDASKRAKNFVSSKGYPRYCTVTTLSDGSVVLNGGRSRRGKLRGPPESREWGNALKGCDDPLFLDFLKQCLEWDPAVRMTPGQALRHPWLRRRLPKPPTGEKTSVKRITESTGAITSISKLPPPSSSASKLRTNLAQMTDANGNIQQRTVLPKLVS

[13] = biological target: T5, Dual specificity tyrosine-phosphorylation-regulated kinase 2 (Homo sapiens); details: at 10 µM
[14] = biological target: T6, Ephrin type-A receptor 1 (Homo sapiens) (UniProt P21709); details: at 1 µM
T6 sequence (whole entry): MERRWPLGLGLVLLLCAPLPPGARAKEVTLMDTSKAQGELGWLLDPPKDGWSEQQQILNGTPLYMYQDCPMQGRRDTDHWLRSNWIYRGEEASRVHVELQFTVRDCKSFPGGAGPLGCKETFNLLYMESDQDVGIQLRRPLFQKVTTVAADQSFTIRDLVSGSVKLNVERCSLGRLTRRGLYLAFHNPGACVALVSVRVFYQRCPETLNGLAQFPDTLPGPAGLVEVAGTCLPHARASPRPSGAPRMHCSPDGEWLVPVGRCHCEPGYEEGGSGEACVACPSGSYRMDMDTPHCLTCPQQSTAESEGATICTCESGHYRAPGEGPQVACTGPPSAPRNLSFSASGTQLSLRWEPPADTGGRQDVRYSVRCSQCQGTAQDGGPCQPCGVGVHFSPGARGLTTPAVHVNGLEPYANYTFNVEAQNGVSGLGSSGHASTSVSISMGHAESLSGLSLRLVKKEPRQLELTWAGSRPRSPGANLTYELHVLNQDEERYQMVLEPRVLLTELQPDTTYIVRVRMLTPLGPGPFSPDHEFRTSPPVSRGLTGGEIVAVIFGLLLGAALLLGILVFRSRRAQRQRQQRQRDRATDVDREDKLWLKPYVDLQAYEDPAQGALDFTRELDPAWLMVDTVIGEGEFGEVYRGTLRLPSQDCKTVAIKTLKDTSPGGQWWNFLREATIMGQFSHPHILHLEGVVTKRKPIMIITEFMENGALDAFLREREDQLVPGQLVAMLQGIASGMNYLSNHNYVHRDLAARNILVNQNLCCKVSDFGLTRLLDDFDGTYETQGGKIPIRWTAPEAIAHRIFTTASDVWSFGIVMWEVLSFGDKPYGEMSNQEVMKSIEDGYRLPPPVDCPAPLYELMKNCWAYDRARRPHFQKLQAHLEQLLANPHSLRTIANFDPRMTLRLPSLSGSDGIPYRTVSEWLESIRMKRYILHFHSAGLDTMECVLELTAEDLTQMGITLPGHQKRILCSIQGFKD

[15] = biological target: T6, Ephrin type-A receptor 1 (Homo sapiens); details: at 10 µM
[16] = biological target: Ephrin type-A receptor 2 (Homo sapiens) (UniProt P29317); details: at 1 µM
Ephrin type-A receptor 2 (Homo sapiens), sequence (P29317 whole entry): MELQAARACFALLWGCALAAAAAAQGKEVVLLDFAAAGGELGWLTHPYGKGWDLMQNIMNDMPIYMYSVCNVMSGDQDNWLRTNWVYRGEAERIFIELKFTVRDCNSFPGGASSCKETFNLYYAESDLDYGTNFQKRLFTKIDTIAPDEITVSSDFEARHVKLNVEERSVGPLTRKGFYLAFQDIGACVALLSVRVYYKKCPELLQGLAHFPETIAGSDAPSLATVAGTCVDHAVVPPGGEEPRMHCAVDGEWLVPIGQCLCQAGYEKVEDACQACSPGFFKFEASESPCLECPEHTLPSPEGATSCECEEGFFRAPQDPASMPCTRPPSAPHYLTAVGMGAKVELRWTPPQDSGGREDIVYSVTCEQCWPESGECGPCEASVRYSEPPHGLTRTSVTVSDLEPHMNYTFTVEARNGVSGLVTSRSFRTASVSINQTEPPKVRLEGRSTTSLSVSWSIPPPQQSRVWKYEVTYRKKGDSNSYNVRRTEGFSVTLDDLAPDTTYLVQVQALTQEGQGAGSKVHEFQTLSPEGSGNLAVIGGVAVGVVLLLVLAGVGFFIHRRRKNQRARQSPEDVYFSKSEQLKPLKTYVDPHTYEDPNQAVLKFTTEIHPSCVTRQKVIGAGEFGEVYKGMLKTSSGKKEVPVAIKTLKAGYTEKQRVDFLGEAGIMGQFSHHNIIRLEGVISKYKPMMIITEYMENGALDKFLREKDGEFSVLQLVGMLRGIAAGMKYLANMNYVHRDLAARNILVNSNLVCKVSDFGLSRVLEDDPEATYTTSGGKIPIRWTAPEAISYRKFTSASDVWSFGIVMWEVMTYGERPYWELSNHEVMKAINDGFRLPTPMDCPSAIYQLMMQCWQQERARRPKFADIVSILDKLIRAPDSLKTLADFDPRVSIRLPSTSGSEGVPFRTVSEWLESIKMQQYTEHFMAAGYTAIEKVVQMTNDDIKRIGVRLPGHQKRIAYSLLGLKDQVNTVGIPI

[17] = biological target: Ephrin type-A receptor 2 (Homo sapiens) (UniProt P29317); details: at 10 µM
[18] = biological target: T7, Ephrin type-A receptor 3 (Homo sapiens) (UniProt P29320); details: at 1 µM
T7 sequence (whole entry): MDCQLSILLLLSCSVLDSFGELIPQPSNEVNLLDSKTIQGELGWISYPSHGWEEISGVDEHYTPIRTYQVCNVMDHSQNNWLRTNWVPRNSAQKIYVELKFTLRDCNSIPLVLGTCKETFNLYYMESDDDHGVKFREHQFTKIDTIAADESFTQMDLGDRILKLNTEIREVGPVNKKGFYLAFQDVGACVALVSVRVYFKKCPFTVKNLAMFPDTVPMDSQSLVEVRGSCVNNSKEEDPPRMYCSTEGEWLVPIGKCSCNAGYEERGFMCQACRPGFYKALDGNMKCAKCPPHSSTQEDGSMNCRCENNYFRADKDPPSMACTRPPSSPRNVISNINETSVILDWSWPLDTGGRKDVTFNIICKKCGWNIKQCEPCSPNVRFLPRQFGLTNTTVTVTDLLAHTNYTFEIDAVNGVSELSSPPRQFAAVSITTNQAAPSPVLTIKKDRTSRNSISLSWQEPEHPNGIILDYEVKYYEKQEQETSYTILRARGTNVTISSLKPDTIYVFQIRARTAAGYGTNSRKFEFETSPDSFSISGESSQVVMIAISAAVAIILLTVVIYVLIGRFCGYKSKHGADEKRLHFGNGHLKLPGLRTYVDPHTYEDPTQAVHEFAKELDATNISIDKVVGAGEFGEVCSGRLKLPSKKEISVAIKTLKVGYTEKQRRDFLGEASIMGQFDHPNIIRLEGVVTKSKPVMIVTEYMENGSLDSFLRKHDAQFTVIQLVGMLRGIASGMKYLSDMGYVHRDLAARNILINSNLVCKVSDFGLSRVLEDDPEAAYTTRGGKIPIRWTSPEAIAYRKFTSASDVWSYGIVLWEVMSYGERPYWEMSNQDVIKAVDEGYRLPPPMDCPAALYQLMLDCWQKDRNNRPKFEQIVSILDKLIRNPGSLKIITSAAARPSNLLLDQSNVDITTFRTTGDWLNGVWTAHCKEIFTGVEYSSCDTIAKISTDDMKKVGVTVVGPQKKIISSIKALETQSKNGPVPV

[19] = biological target: Epidermal growth factor receptor (Homo sapiens) (UniProt P00533); details: at 1 µM
Epidermal growth factor receptor (Homo sapiens), sequence (P00533 whole entry): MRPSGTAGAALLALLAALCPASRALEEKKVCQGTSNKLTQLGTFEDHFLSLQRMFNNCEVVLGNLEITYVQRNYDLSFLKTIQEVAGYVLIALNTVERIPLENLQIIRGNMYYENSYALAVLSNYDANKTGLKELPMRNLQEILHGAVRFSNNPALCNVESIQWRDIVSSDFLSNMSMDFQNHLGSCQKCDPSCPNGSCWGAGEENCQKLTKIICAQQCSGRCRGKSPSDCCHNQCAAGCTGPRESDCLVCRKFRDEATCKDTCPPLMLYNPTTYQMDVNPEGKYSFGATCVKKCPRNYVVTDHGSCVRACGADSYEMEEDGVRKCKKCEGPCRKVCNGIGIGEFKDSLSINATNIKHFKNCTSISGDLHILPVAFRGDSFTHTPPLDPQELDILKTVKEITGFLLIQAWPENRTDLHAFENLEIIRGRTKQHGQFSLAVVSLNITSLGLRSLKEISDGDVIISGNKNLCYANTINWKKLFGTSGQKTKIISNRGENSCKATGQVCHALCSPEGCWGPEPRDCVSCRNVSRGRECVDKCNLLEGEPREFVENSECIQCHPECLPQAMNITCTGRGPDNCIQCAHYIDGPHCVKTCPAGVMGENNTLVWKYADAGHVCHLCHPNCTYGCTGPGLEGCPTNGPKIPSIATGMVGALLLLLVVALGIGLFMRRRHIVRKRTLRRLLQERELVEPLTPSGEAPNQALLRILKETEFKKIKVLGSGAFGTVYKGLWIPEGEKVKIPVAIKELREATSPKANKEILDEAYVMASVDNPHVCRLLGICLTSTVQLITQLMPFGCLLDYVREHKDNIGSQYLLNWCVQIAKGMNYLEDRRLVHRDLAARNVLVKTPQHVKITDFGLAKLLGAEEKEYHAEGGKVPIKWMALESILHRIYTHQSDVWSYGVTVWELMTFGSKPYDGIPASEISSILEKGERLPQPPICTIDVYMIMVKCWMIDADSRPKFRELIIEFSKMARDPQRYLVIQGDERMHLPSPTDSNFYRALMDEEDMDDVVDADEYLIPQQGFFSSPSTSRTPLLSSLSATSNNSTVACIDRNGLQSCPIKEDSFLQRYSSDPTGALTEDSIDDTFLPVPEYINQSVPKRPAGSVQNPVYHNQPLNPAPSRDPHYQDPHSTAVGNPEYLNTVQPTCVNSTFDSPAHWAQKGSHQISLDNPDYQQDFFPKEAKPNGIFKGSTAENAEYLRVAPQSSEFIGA

[20] = biological target: Epidermal growth factor receptor (Homo sapiens) (UniProt P00533); details: at 10 µM

Death-associated protein kinase 2 (Homo sapiens), sequence (Q9UIK4 whole entry, looked up): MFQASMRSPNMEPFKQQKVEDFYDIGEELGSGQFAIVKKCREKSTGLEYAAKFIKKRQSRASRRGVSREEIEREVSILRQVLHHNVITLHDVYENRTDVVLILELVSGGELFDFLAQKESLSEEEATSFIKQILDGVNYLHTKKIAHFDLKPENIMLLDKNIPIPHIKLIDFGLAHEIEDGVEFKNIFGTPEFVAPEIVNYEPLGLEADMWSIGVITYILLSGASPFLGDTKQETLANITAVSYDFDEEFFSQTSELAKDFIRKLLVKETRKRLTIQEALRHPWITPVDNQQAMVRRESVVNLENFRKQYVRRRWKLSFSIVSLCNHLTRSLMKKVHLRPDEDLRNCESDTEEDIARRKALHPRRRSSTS
Death-associated protein kinase 1 (Homo sapiens), sequence (P53355 whole entry, looked up): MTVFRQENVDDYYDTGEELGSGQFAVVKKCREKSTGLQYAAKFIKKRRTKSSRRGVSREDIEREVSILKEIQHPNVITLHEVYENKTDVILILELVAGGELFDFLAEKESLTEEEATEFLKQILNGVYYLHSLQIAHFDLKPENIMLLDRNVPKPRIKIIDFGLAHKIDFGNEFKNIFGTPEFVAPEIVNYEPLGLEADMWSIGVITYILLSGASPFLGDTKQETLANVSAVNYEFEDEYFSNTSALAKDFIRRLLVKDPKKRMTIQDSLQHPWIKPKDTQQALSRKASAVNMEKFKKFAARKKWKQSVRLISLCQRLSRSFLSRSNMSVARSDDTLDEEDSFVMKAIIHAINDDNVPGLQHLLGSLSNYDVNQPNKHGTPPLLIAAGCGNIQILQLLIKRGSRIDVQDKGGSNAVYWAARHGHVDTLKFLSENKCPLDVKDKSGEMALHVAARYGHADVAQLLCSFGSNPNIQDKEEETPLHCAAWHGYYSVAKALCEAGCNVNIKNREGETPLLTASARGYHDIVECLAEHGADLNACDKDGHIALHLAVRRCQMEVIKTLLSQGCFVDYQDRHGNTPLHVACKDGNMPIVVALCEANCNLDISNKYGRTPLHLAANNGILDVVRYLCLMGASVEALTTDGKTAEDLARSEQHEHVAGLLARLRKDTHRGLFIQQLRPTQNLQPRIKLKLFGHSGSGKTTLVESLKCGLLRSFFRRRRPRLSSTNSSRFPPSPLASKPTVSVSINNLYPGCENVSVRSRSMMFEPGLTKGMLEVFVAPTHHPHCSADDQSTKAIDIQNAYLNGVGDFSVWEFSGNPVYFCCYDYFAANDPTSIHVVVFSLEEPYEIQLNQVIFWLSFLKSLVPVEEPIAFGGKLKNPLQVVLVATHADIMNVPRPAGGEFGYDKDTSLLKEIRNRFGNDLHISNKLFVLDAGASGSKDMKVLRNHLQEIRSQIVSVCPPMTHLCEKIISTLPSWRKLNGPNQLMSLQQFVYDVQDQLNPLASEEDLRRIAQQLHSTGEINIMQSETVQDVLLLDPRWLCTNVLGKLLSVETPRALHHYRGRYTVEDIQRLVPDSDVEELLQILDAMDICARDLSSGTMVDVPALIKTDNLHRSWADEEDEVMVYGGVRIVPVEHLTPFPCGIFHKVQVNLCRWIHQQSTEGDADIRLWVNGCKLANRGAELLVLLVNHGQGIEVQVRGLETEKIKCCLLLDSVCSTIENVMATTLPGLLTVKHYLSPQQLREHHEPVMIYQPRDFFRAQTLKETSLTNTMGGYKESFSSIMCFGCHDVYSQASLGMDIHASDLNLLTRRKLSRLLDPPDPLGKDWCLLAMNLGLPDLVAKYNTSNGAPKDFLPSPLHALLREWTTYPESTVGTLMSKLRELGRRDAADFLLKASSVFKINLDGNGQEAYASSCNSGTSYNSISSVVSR

Compound	residual activity [1] [%]	residual activity [2] [%]	residual activity [3] [%]	residual activity [4] [%]	residual activity [5] [%]	residual activity [6] [%]	residual activity [7] [%]	residual activity [8] [%]	residual activity [9] [%]	residual activity [10] [%]	residual activity [11] [%]	residual activity [12] [%]	residual activity [13] [%]	residual activity [14] [%]	residual activity [15] [%]	residual activity [16] [%]	residual activity [17] [%]	residual activity [18] [%]	residual activity [19] [%]	residual activity [20] [%]
COc1cc2ncnc(N3CCN(C(=O)Nc4ccc(Oc5ccccc5)cc4)CC3)c2cc1OC	102	93	112	98	242	106	117	115	142	120	101	92	98	85	76	101	109	98	–	–
NC(=O)c1ccc2[nH]c(-c3ccc(Oc4ccc(Cl)cc4)cc3)nc2c1	98	101	102	111	182	98	102	107	83	58	42	87	53	96	85	100	116	100	111	115
Cn1cnc2cc3c(Nc4cccc(Br)c4)ncnc3cc21	99	96	113	102	110	75	60	112	111	64	28	98	79	60	49	89	62	90	–	–
O=C1NC(=O)/C(=C/c2ccc3c(c2)OC(F)(F)O3)S1	81	95	96	110	66	130	105	104	104	118	99	86	65	93	96	107	115	103	116	119
